According to ChEMBL document CHEMBL1157539, “Thousands of chemical starting points for antimalarial lead identification” (Nature, 2010):

Test system: HepG2
Assay: GSK_TCMDC: Percent inhibition of human HepG2 cell line. Test compounds present at 10uM.
Type: functional

Compared with `O=C(N[C@H]1CCN(CCc2ccc(O[C@H]3CCNC3)c(Br)c2)C1)c1ccc(Cl)c(Cl)c1.O=C(O)C(F)(F)F`, `Cc1cc(NC(=O)NCCN2CCC(NS(=O)(=O)c3ccc(Br)cc3)C2)c2ccccc2n1.O=C(O)C(F)(F)F` (configuration not stated) is lower in Inhibition: 28% for the first, 9% for the second.

First: COc1cccc2c(NN=Cc3cccc(F)c3)ccnc12
Second: Fc1ccc2[nH]ccc(=NN=CC=Cc3ccccc3)c2c1
The Inhibition of the first is lower: 12% for the first, 29% for the second.

Going from `COc1cc(F)c2ncc(Cl)c([C@@H](O)CN3CCC(NCc4cc5c(cn4)OCCO5)CC3)c2c1.Cl` to `Cl.Cn1ncc2c3c(CCN4CCC(NCc5ccc6c(c5)NC(=O)CO6)CC4)c(Cl)cnc3ccc21`, the Inhibition rises from 11% to 18%.

First: COc1ccc(CNc2ccnc(-n3cnc4cc(C)c(C)cc43)n2)cc1Cl.O=C(O)C(F)(F)F
Second: Cn1nccc1C(=O)NCCNCc1ccc(-c2cccc(-c3nc4cc(C(F)(F)F)ccc4[nH]3)c2)cc1.O=C(O)C(F)(F)F
The Inhibition of the first is lower: 6% for the first, 51% for the second.

Compared with `Cc1cc(OC(C)C(=O)N2CCc3ccccc32)ccc1Cl` (configuration not stated), `Cc1cc(NC(=O)Nc2cccc(N(C)C)c2)c2ccccc2n1` is lower in Inhibition: 20% for the first, 0% for the second.

First: CC1CN(c2cnn(C/C=C/c3ccc(NC(=O)c4ccc([N+](=O)[O-])cc4)cc3)c(=O)c2Cl)CC(C)N1.O=C(O)C(F)(F)F (configuration not stated)
Second: O=C(Nc1ccc(Cn2ncc(N3CCCNCC3)c(Cl)c2=O)cc1)Nc1cc(F)cc(C(F)(F)F)c1.O=C(O)C(F)(F)F
The Inhibition of the first is lower: 22% for the first, 35% for the second.

Going from `Cl.O=C(CCCCCCc1ccccc1)Nc1ccc2nc3c(c(NCc4ccccc4)c2c1)CCCC3` to `O=C(O)C(F)(F)F.O=S(=O)(NCCN1CCCC1)c1ccc(-c2ccc(CNCc3ccccc3)cc2)s1`, the Inhibition rises from 19% to 34%.

Going from `CCCCCCCc1c(C)nc2cc(OC)ccc2c1O` to `Cc1ccc(CCOCCCCCNCC(O)c2cc(Cl)c(N)c(Cl)c2)cc1` (configuration not stated), the Inhibition rises from 5% to 10%.

Going from `O=C(NCC1CCN(C/C=C/c2ccccc2)CC1)Nc1ccc(Oc2ccccc2)cc1` to `O=C(Cc1ccc(-c2ccccc2)cc1)N[C@H]1CCN(Cc2ccc(OCCCN3CCCCC3)cc2)C1`, the Inhibition falls from 40% to 36%.

Going from `O=C(Nc1ccc(Cl)c(-c2nc3ccccc3[nH]2)c1)c1ccc(-c2ccc(Cl)cc2)o1` to `c1ccc(-c2cc3cccc(-c4nc5cnccc5[nH]4)c3o2)cc1`, the Inhibition rises from 16% to 37%.

Compared with `CCCNC(=O)CN1CN(c2ccccc2)C2(CCN(C(=O)c3ccc(C(C)(C)C)cc3)CC2)C1=O`, `CCN(Cc1ccccc1)C1CCN(Cc2cc(Br)ccc2O)CC1.O=C(O)C(=O)O` is higher in Inhibition: 0% for the first, 6% for the second.

Going from `CCCNCc1ccc(-c2ccc(CN(Cc3ccc4c(c3)OCO4)C(=O)Cc3cccnc3)cc2)nc1.O=C(O)C(F)(F)F` to `Fc1ccc2[nH]c(-c3cccc(-c4ccc(CNCc5ccccc5)cc4)c3)nc2c1.O=C(O)C(F)(F)F`, the Inhibition rises from 16% to 27%.

First: COc1ccc2nccc([C@@H](O)CN3CCC(NC(=O)Cc4cccc5c(Br)cccc45)CC3)c2c1
Second: CCc1cccc2c(C#N)cn(CC(=O)Nc3ccc(OC)cc3)c12
The Inhibition of the first is higher: 15% for the first, 0% for the second.

Going from `Cl.N#Cc1ccc(NC(=O)Nc2ccc3c(c2)CCN(C2CCC2)CC3)cc1` to `COc1ccc2cc(C(=O)Nc3ccc4c(c3)CCN(C3CCC3)CC4)ccc2c1.O=C(O)C(F)(F)F`, the Inhibition rises from 6% to 34%.

Compared with `CC(Nc1cc(-c2ccccn2)nc(-c2ccccn2)n1)c1ccccc1` (configuration not stated), `O=C(N[C@@H](Cc1ccccc1)C(=O)NC1CCCCCC1)c1ccc(O)c(-c2ccc(Cl)c(Cl)c2)c1` is lower in Inhibition: 61% for the first, 0% for the second.

First: NC1CCN(Cc2ccc(-c3cccc(-c4nc5cc(F)ccc5[nH]4)c3)cc2)C1.O=C(O)C(F)(F)F (configuration not stated)
Second: N#Cc1ccc(N2CCN(Cc3ccc(-c4cccc(-c5nc6ccccc6[nH]5)c4)cc3)CC2)nc1.O=C(O)C(F)(F)F
The Inhibition of the first is higher: 47% for the first, 33% for the second.

First: CNCc1ccc2nc(-c3coc(Cc4cc(Cl)ccc4OCC(C)C)n3)[nH]c2c1.Cl
Second: COc1ccc(N2CCN(CCCCNC(=O)c3ccc(NC(=O)c4cc(Cl)cc(Cl)c4)cc3)CC2)c(OC)c1.Cl
The Inhibition of the first is higher: 34% for the first, 21% for the second.

First: CC1(C)N=C(N)N=C(N)C1c1ccc(Cl)c(Cl)c1.Cl (configuration not stated)
Second: CCCCN(CCCC)/C(=N/C(=N)NCc1ccc(Cl)c(Cl)c1)NCCCCCCN/C(=N\C(=N)NCc1ccc(Cl)c(Cl)c1)N(CCCC)CCCC
The Inhibition of the first is higher: 47% for the first, 9% for the second.

`CC(C)(C)C(=O)N1CCN(c2ccc([N+](=O)[O-])c(NC3CC3)c2)CC1` was tested, and the Inhibition was 8%.
